Results published in PubChem BioAssay AID1159580 (chemical genetic matrix, 2015).
The campaign covered roughly 5,500 compounds. About 2,000 (36%) were called active. Inconclusive results (about 18%) are left out. Rule as the data show it: active = normalized growth mostly below about 0.91 (no sharp cut-off); inconclusive = no clear call, values can overlap the other calls; inactive = mostly above about 0.92. The list shows a part of the results.

Assay: chemical genetic growth profiling, strain panel (AID 1159580);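 also: tested at 20 µM; growth read once vehicle control cultures reached saturation at 30 °C; 1 = growth at the plate median or of vehicle wells; lower values mean less growth of the strain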
Settings: growth OD

Measured: normalized growth

C[N+]12CCC(CC1)C(OC(=O)C(O)(c1ccccc1)c1ccccc1)C2 (configuration not stated)
inactive: S. cerevisiae deletion strains, locus YJR075W, strain HOC1, active compounds read low 0.982 | S. cerevisiae deletion strains, locus YKL009W, strain mrt4, active compounds read low 0.998 | S. cerevisiae deletion strains, locus YKL068W, active compounds read low 0.985 | S. cerevisiae deletion strains, locus YKL085W, strain MDH1 (second series), active compounds read low 0.994 | S. cerevisiae deletion strains, locus YKL085W, strain MDH1, active compounds read low 0.994 | S. cerevisiae deletion strains, locus YKL160W, strain elf1, active compounds read low 0.962 | S. cerevisiae deletion strains, locus YKL190W, strain CNB1, active compounds read low 1 | S. cerevisiae deletion strains, locus YKR001C, strain vps1, active compounds read low 0.958 | S. cerevisiae deletion strains, locus YKR026C, strain gcn3, active compounds read low 0.984 | S. cerevisiae deletion strains, locus YKR091W, strain srl3, active compounds read low 0.972 | S. cerevisiae deletion strains, locus YLL001W, strain dnm1, active compounds read low 0.922 | S. cerevisiae deletion strains, locus YLL026W, active compounds read low 0.975 | S. cerevisiae deletion strains, locus YLL041C, strain sdh2, active compounds read low 1 | S. cerevisiae deletion strains, locus YLR027C, strain aat2, active compounds read low 0.977 | S. cerevisiae deletion strains, locus YLR039C, strain RIC1, active compounds read low 1.02 | S. cerevisiae deletion strains, locus YLR058C, strain SHM2, active compounds read low 0.985 | S. cerevisiae deletion strains, locus YLR102C, strain apc9, active compounds read low 0.987 | S. cerevisiae deletion strains, locus YLR113W, strain HOG1, active compounds read low 0.975 | S. cerevisiae deletion strains, locus YLR221C, strain rsa3, active compounds read low 0.929 | S. cerevisiae deletion strains, locus YLR258W, strain gsy2, active compounds read low 0.979 | S. cerevisiae deletion strains, locus YLR262C, strain YPT6 (second series), active compounds read low 0.955 | S. cerevisiae deletion strains, locus YLR262C, strain YPT6, active compounds read low 1 | S. cerevisiae deletion strains, locus YLR268W, strain sec22, active compounds read low 0.906 | S. cerevisiae deletion strains, locus YLR320W, strain mms22, active compounds read low 0.952 | S. cerevisiae deletion strains, locus YLR330W, strain CHS5, active compounds read low 0.995 | S. cerevisiae deletion strains, locus YLR342W, strain FKS1 (second series), active compounds read low 1.01 | S. cerevisiae deletion strains, locus YLR342W, strain FKS1, active compounds read low 0.989 | S. cerevisiae deletion strains, locus YLR357W, strain rsc2, active compounds read low 0.983 | S. cerevisiae deletion strains, locus YLR370C, strain arc18, active compounds read low 0.966 | S. cerevisiae deletion strains, locus YLR371W, strain rom2, active compounds read low 0.977 | S. cerevisiae deletion strains, locus YLR384C, strain iki3, active compounds read low 0.985 | S. cerevisiae deletion strains, locus YLR418C, strain cdc73, active compounds read low 0.955 | S. cerevisiae deletion strains, locus YML016C, strain PPZ1, active compounds read low 0.989 | S. cerevisiae deletion strains, locus YML032C, strain rad52, active compounds read low 0.96 | S. cerevisiae deletion strains, locus YML120C, strain ndi1, active compounds read low 0.939 | S. cerevisiae deletion strains, locus YML124C, strain tub3, active compounds read low 0.985 | S. cerevisiae deletion strains, locus YMR058W, strain fet3, active compounds read low 0.981 | S. cerevisiae deletion strains, locus YMR078C, strain ctf18, active compounds read low 0.977 | S. cerevisiae deletion strains, locus YMR125W, strain sto1, active compounds read low 0.924 | S. cerevisiae deletion strains, locus YMR129W, active compounds read low 1.01 | S. cerevisiae deletion strains, locus YMR205C, strain PFK2, active compounds read low 0.948 | S. cerevisiae deletion strains, locus YMR223W, strain ubp8, active compounds read low 1.01 | S. cerevisiae deletion strains, locus YMR231W, strain pep5, active compounds read low 1 | S. cerevisiae deletion strains, locus YMR263W, strain SAP30, active compounds read low 0.985 | S. cerevisiae deletion strains, locus YMR307W, strain GAS1, active compounds read low 1 | S. cerevisiae deletion strains, locus YNL067W, strain RPL9B, active compounds read low 0.978 | S. cerevisiae deletion strains, locus YNL071W, strain lat1, active compounds read low 1 | S. cerevisiae deletion strains, locus YNL128W, strain TEP1, active compounds read low 0.998 | S. cerevisiae deletion strains, locus YNL153C, strain GIM3, active compounds read low 0.98 | S. cerevisiae deletion strains, locus YNL183C, strain NPR1, active compounds read low 0.932 | S. cerevisiae deletion strains, locus YNL209W, strain ssb2, active compounds read low 0.978 | S. cerevisiae deletion strains, locus YNL233W, strain BNI4, active compounds read low 0.978 | S. cerevisiae deletion strains, locus YNL248C, strain rpa49, active compounds read low 0.984 | S. cerevisiae deletion strains, locus YNL250W, strain rad50, active compounds read low 0.985 | S. cerevisiae deletion strains, locus YNL271C, strain bni1, active compounds read low 0.974 | S. cerevisiae deletion strains, locus YNL298W, strain CLA4, active compounds read low 0.984 | S. cerevisiae deletion strains, locus YNL307C, strain MCK1, active compounds read low 0.969 | S. cerevisiae deletion strains, locus YNL322C, strain KRE1 (second series), active compounds read low 0.966 | S. cerevisiae deletion strains, locus YNL322C, strain KRE1, active compounds read low 0.998 | S. cerevisiae deletion strains, locus YNR049C, strain mso1, active compounds read low 0.973 | S. cerevisiae deletion strains, locus YNR052C, strain pop2, active compounds read low 0.986 | S. cerevisiae deletion strains, locus YOL006C, strain TOP1, active compounds read low 0.965 | S. cerevisiae deletion strains, locus YOL012C, strain htz1 0.92 | S. cerevisiae deletion strains, locus YOL147C, strain pex11, active compounds read low 0.985 | S. cerevisiae deletion strains, locus YOR001W, strain rrp6, active compounds read low 1.04 | S. cerevisiae deletion strains, locus YOR061W, strain CKA2, active compounds read low 0.99 | S. cerevisiae deletion strains, locus YOR069W, strain VPS5, active compounds read low 0.986 | S. cerevisiae deletion strains, locus YOR070C, strain gyp1, active compounds read low 0.985 | S. cerevisiae deletion strains, locus YOR080W, strain dia2, active compounds read low 0.97 | S. cerevisiae deletion strains, locus YOR083W, strain WHI5, active compounds read low 0.965 | S. cerevisiae deletion strains, locus YOR106W, strain vam3, active compounds read low 0.951 | S. cerevisiae deletion strains, locus YOR136W, strain idh2, active compounds read low 0.979 | S. cerevisiae deletion strains, locus YOR144C, strain elg1, active compounds read low 0.984 | S. cerevisiae deletion strains, locus YOR184W, strain ser1, active compounds read low 0.96 | S. cerevisiae deletion strains, locus YOR231W, strain MKK1, active compounds read low 0.98 | S. cerevisiae deletion strains, locus YOR265W, strain rbl2, active compounds read low 0.986 | S. cerevisiae deletion strains, locus YOR270C, strain vph1, active compounds read low 0.995 | S. cerevisiae deletion strains, locus YOR290C, strain snf2, active compounds read low 0.966 | S. cerevisiae deletion strains, locus YOR316C, strain cot1, active compounds read low 0.975 | S. cerevisiae deletion strains, locus YPL051W, strain arl3, active compounds read low 0.987 | S. cerevisiae deletion strains, locus YPL055C, strain LGE1, active compounds read low 0.992 | S. cerevisiae deletion strains, locus YPL078C, strain atp4, active compounds read low 0.958 | S. cerevisiae deletion strains, locus YPL106C, strain sse1, active compounds read low 0.94 | S. cerevisiae deletion strains, locus YPL240C, strain hsp82, active compounds read low 0.996 | S. cerevisiae deletion strains, locus YPL241C, strain CIN2, active compounds read low 0.996 | S. cerevisiae deletion strains, locus YPL256C, strain CLN2, active compounds read low 0.959 | S. cerevisiae deletion strains, locus YPR119W, strain clb2, active compounds read low 0.983 | S. cerevisiae deletion strains, locus YPR141C, strain kar3, active compounds read low 0.967 | S. cerevisiae deletion strains, locus YPR163C, strain tif3, active compounds read low 0.973 | S. cerevisiae deletion strains, locus YPR167C, strain met16, active compounds read low 0.978 | S. cerevisiae deletion strains, strain wtn01, active compounds read low 0.964 | S. cerevisiae strains, strain wild type, active compounds read low 0.992
